# Most compounds without a hit are left out; they make up all but 8% or so of the library.
# ELG1 repair inh – inhibitors of ELG1-dependent DNA repair in HEK293T cells | Potency, µM (series often up to 46.1 µM), inactives show top-dose activity change, negative = inhibition, usual class: inhibitors | HEK293T ELG1-luciferase reporter, luminescence, 16 h; DNA damage induced by 5-fluorouridine | AID 504467 | 330,000 tested, 2.3% active; further: potency means the concentration at half of the fitted maximal effect; nearly all actives have a fitted effect of over 55% in size
#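 Quantitative HTS, concentration-response format. 2,000 cells/well co-treated with 5-fluorouridine and compound, 16 hr in 5% CO2 at 37 °C; ONE-Glo luminescence read after 30 min.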
# Coupling enz – counter-screen for Giardia aldolase inhibitors: coupling enzyme system | activity change, negative = inhibition, % at 58.2 µM, hits read low | 290,000 tested, 0.67% active | AID 2472 | coupling enzyme system counterscreen, AmpLite Red fluorescence; in the data active means activity change below about -30%
#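 Fluorescence at 525 nm excitation and 598 nm emission measured inhibition of the coupled detection system without aldolase. Compounds (at 57.5 uM final) were preincubated 10 min at room temperature with coupling enzyme reagent before a 20 min substrate/AmpLite Red step.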
# VP16 counter – Gal4-VP16 reporter inhibition counter-screen; Drosophila S2 Gal4-VP16 UAS-luciferase, luminescence, 20 h; 310,000 tested, 3.5% active; Potency, µM (highest dose often 53.6 µM), inactives show at the top dose activity, negative = inhibition, actives largely listed as inhibitors; AID 2546;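 further: Gal4-VP16 expression switched on by copper sulfate through the metallothionein promoter; potency means the concentration at half of the fitted maximal effect; nearly all actives have a fitted effect of over 50% in size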
# RORgamma inh – inhibitors of mouse ROR gamma transcriptional activity; P51450; Drosophila S2 Gal4-RORgamma UAS-luciferase reporter, 20 h; Potency, µM (top dose mostly 53.6 µM), for inactives: at the top dose activity change, negative = inhibition, usual class: inhibitors; 310,000 tested, 5.4% active; further: potency means the concentration at half of the fitted maximal effect; nearly all actives have a fitted effect of over 60% in size
# Target sequence (P51450 whole entry, looked up, the tested form may be a part): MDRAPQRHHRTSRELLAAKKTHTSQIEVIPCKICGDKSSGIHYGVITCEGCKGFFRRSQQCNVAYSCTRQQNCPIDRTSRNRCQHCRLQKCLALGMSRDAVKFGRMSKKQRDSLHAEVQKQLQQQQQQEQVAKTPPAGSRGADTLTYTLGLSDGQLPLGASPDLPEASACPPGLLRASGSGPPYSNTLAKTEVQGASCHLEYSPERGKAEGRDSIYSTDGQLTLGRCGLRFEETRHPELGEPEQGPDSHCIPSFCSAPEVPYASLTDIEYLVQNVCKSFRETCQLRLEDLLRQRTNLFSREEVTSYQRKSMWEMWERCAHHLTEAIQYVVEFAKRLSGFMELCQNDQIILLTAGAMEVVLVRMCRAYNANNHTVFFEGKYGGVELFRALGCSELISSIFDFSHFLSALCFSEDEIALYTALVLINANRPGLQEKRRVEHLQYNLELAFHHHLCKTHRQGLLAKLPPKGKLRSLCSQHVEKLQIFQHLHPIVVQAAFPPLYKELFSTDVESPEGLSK
#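 Using a luciferase readout, inhibitors were identified by reduced reporter activity in Drosophila cells coexpressing a copper-inducible Gal4–ROR gamma fusion and UAS-driven Photinus luciferase, incubated 20 hr after 700 uM copper sulfate.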
# TSHR antag – blocks TSH signaling through the human TSH receptor; P16473; TSHR-expressing cells, TSH-stimulated cAMP HTRF, 2 h; hits give low values; activity change, negative = inhibition, % at 11.5 µM; 330,000 tested, 0.2% active; AID 504810;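 active means activity change below a set negative limit, meaning inhibition stronger than a set level, cut at about -70% in these data; inconclusive means activity change between two set negative limits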
#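 Cell-based HTRF cAMP assay; TSHR cells + compound, TSH EC80 (4nM final), 2 h, 37 deg C. Lysis with anti-cAMP cryptate and cAMP-d2, 30 min RT, read 665/620 nm.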
# The depositor's hits bear a star; ? = inconclusive; · = no result given; [ ] = dose if it differs, or a comment. Unless noted, the call rests on the fitted dose curve; in most records, active means well fitted curve in the direction sought with a large enough effect; inconclusive means small, poorly fitted or top-dose-only effect, or another doubt; inactive means no such curve, though single readings can be large; an effect the other way counts as inactive or inconclusive. On the % scale 0 is the no-effect control and ±100 the full control effect.
SMILES,ELG1 repair inh,Coupling enz,VP16 counter,RORgamma inh,TSHR antag
Cc1c(Cl)c(-c2n[nH]c(=S)n2Cc2ccco2)nn1C,5%,-1,-24%,11µM*,17
Cc1cc(C(=O)Nc2c(F)cc(F)cc2Br)n(-c2ccccc2)n1,14%,0,3%,4%,17
Cc1oc2c(c(C)cc3oc(=O)c(CC(=O)N[C@@H](CCCNC(N)=O)C(=O)O)c(C)c32)c1C,12%,3,-15%,-10%,11
CCc1ccccc1NC(=S)NC1CC2CCC(C1)N2Cc1ccc(F)cc1 (stereo not given),5%,2,?,7.1µM*,7
CC12CCC(=O)N1C(C(=O)NCCc1ccccc1)CS2 (stereo not given),4%,·,16µM*,7.9µM*,0
Cc1nc(C)c(C(=O)OC(C)C(=O)Nc2ccc(F)cc2)s1 (stereo not given),-16%,·,·,·,-11
COc1ccc(-c2cn3cc(C)ccc3n2)cc1Br,?,-17,7.1µM*,?,-2
COc1cc(/C=N/NC(=O)COc2ccc([N+](=O)[O-])cc2)ccc1OCC(=O)N1CCOCC1,-28%,2,6%,2%,-2
Sc1nnc(-c2ccc(Cl)cc2)n1Cc1ccccc1,20%,·,·,·,2
C/C(Cn1cnc([N+](=O)[O-])n1)=N\NC(=O)c1cccnc1,5%,-5,-7%,2%,13
Cc1noc(C)c1CSc1nc2ccccc2n1CCc1ccccc1,-4%,-6,?,7.1µM*,-17
O=C1/C(=C/c2cccnc2)CCC/C1=C\c1cccnc1,4.1µM*,6,2.5µM*,1.3µM*,1
COCCOCCn1c(/C=C/c2ccccc2)nc2ccccc21,?,-15,?,11µM*,0
CC(=O)c1cccc(NC(=O)C(=O)Nc2cccc3ccccc23)c1,?,-1,?,?,-13
CCN(CC)C(=O)Cn1c(=O)n(CC(=O)N2CCCCC2)c(=O)c2sccc21,12%,·,-4%,0%,0
COC(=O)c1ccc(-n2c(C)cc(C(=O)CSc3cccc[n+]3[O-])c2C)cc1,-1%,-2,0%,21%,-4
c1ccc(-c2csc(-c3nc4ccccc4[nH]3)n2)cc1,·,-8,-20%,?,·
Cc1ccc(-c2n[nH]c(=S)n2/N=C\c2ccco2)cc1,12%,3,5.6µM*,6.3µM*,33
CCCc1nc(SCc2cccnc2)c2c(=O)n(C)c(=O)n(C)c2n1,16µM*,8,-15%,19%,-16
CN1CCN(C2=C(NS(=O)(=O)c3cccs3)C(=O)c3ccccc3C2=O)CC1,-28%,-31*,-4%,-30%,-3
O=C(/C=C/c1ccccc1)NCC(=O)N/N=C/c1cccs1,-4%,·,3%,13%,-13
Cn1c(=O)c(-c2cc(F)cc(F)c2)nc2cnc(Nc3ccccc3)nc21,·,4,?,10µM*,·
Brc1ccccc1/C=N/Nc1ccc2ccccc2n1,?,0,8.9µM*,0.32µM*,0
CN(C)C(=O)c1cc(C(=O)c2ccccc2C(F)(F)F)c[nH]1,6.5µM*,1,1%,28%,4
COc1ccc(-c2oc3c(OC)c(OC)c(OC)c(O)c3c(=O)c2OC)cc1OC,12µM*,2,?,11µM*,-8
SMILES,ELG1 repair inh,Coupling enz,VP16 counter,RORgamma inh,TSHR antag
Cc1cc(C)n2c(=O)c3ccc(Cl)cc3nc2c1C#N,-6%,5,-10%,13%,-9
CN(c1ccccc1)S(=O)(=O)c1ccc(C(=O)Nc2nnc(-c3ccco3)o2)cc1,16µM*,4,1.1µM*,0.71µM*,-7
CCOC(=O)c1ccc(NC(=O)c2c(NC(=O)CCC(=O)O)sc3c2CCCCC3)cc1,?,-6,1%,10µM*,-10
COc1ccc(N2CCN(C(=O)CC(C)S(=O)(=O)c3ccc4c(c3)NC(=O)CO4)CC2)cc1 (stereo not given),13µM*,·,-27%,?,-4
COc1cc(/C=C2\SC(c3ccc(C)cc3)=NC2=O)ccc1O,11%,-1,10µM*,14µM*,-1
COc1ccc(/C=N/NC(=S)NCc2ccccc2)cc1OC,0%,0,?,10µM*,11
CC(C)c1ccc(/C=N/NC(=O)c2ccccn2)cc1,?,0,?,11µM*,4
CC(=O)N1CCN(c2ccccc2NC(=O)COc2ccc(Cl)cc2Cl)CC1,?,-2,-17%,9%,·
CC1c2cc3c(cc2CCN1C(=O)c1ccc(Cl)cc1)OCCCO3 (stereo not given),23µM*,·,0%,22%,-11
CCOC(=O)N1CCN(C(=O)CS(=O)(=O)c2cn(Cc3ccccc3C)c3ccccc23)CC1,9.2µM*,-1,6%,0%,-3
S=C(NCCC(c1ccccc1)c1ccccc1)Nc1ccccc1Cl,-6%,-3,?,13µM*,-22
C=CCn1c(-c2ccoc2C)n[nH]c1=S,?,-6,?,?,16
Cc1ccc(Cn2cnc3ccccc32)cc1C,23%,6,?,10µM*,-15
O=C(/C=C/c1ccccc1Cl)Nc1ccccc1,?,-3,?,2µM*,-13
CCC1CCCCN1S(=O)(=O)c1ccc(C(=O)Nc2nnc(C3CC3)o2)cc1 (stereo not given),?,-3,0.32µM*,0.32µM*,4
CC(C)CC(=O)N=Nc1c(O)[nH]c2ccccc12,?,-1,27%,7%,-3
COc1ccc(CCNS(=O)(=O)c2ccc3c(c2)CC(C)N3C(C)=O)cc1OC (stereo not given),?,2,-29%,?,3
CCCc1ccc(C(=O)NC(=O)c2ccccc2O)cc1,?,13,1.6µM*,2.8µM*,-25
CCOC(=O)CNC(=O)N1CCCC(CCC(=O)NCc2ccc(F)c(F)c2)C1 (stereo not given),-15%,1,1%,3%,31
C/C(=N\NC(=S)NCCc1ccccc1)c1ccc(O)cc1O,-28%,3,?,?,25
Cc1ccc(NC(=O)Cn2cnc([N+](=O)[O-])c2)cc1C,?,-1,24%,-2%,2
COC(=O)c1ccc(/C=C2\SC(=S)N(CCCC(=O)NCCCN3CCOCC3)C2=O)cc1,-10%,1,1.8µM*,2.2µM*,-1
COC(=O)[C@@]1(Cc2ccc(OC)cc2)[C@@H]2C(=CC(=O)[C@H]2CC(=O)C(=O)N2CCCC2)CN1C(=O)c1ccccc1,15µM*,-4,4µM*,?,-8
Cc1nn(-c2ccccc2)c(C)c1/C=N/n1c(-c2ccc(Cl)cc2)n[nH]c1=S,-10%,-1,8.9µM*,13µM*,-3
COc1ccc(NC(=O)COc2coc(CN3c4ccccc4CC3C)cc2=O)cc1 (stereo not given),-18%,·,·,·,-11
